Measured values published in ChEMBL document CHEMBL1961873, “Compounds: GSK PKIS; Assays: Nanosyn kinase panel” (2012).

Assays:
[1] = biological target: T1, Mitogen-activated protein kinase 12 (Homo sapiens) (UniProt P53778); settings: at 1 µM;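 further: values are averaged p38gamma kinase inhibition readings, compounds tested at 1 µM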
T1 sequence (whole entry): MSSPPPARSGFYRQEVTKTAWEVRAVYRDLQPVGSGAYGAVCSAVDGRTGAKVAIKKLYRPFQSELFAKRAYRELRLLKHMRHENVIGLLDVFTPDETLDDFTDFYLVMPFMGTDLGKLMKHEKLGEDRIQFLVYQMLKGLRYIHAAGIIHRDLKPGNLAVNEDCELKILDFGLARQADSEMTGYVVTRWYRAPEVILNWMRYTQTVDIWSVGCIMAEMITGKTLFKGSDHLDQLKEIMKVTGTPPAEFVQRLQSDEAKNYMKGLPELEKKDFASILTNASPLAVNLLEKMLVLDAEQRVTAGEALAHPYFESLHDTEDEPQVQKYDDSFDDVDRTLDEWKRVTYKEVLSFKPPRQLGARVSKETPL

[2] = biological target: SRSF protein kinase 1 (Homo sapiens) (UniProt Q96SB4); settings: at 0.1 µM
Chain of SRSF protein kinase 1 (Homo sapiens) (Q96SB4 whole entry, canonical isoform): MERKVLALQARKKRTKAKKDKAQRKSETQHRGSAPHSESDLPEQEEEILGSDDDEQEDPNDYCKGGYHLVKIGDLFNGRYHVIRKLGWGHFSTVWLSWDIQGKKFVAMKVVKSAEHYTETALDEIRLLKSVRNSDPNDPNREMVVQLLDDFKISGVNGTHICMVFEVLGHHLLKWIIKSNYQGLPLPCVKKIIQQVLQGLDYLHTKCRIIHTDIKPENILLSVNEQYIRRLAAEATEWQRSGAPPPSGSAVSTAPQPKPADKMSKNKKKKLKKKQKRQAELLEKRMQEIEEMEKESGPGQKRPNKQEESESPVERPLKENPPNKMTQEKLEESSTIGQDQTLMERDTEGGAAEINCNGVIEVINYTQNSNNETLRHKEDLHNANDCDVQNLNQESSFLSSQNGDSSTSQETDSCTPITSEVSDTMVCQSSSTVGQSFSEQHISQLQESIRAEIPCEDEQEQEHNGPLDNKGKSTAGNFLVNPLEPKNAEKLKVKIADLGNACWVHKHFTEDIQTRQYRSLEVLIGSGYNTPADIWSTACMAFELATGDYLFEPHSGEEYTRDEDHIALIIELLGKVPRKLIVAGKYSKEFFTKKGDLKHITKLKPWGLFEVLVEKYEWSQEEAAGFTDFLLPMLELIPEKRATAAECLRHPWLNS

[3] = biological target: SRSF protein kinase 1 (Homo sapiens) (UniProt Q96SB4); settings: at 1 µM
[4] = biological target: Phosphatidylinositol 4,5-bisphosphate 3-kinase catalytic subunit alpha isoform (Homo sapiens) (UniProt P42336); settings: at 0.1 µM
Chain of Phosphatidylinositol 4,5-bisphosphate 3-kinase catalytic subunit alpha isoform (Homo sapiens) (P42336 whole entry, canonical isoform): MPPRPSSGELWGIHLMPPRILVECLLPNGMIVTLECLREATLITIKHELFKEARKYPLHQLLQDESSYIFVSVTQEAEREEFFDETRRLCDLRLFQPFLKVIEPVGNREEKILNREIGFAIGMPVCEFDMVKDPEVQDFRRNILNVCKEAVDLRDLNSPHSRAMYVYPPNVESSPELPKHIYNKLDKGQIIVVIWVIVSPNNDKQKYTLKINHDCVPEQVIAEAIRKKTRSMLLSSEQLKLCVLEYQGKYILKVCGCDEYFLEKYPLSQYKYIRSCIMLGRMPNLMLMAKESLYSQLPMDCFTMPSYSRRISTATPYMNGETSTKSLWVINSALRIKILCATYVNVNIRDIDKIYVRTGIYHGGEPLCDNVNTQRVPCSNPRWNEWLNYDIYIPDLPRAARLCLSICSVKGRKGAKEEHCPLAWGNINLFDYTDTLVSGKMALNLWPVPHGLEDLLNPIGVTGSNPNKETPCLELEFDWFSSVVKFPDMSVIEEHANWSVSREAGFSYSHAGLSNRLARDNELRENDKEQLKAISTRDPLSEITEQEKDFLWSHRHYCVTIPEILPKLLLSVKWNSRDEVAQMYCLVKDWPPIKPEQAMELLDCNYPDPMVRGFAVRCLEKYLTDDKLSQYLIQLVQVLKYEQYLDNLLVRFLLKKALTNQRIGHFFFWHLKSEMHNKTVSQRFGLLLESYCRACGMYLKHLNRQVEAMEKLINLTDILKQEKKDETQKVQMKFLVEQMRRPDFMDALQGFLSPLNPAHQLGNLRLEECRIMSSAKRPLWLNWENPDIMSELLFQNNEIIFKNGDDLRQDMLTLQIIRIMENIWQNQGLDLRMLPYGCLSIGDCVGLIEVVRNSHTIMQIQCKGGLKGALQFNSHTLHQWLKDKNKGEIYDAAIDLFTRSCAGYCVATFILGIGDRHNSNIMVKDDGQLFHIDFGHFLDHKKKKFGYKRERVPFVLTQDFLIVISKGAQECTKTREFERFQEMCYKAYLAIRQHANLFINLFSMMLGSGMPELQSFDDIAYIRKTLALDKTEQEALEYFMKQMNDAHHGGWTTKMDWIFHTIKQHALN

[5] = biological target: Phosphatidylinositol 4,5-bisphosphate 3-kinase catalytic subunit alpha isoform (Homo sapiens) (UniProt P42336); settings: at 1 µM
[6] = biological target: T2, Phosphatidylinositol 4,5-bisphosphate 3-kinase catalytic subunit delta isoform (Homo sapiens) (UniProt O00329); settings: at 0.1 µM
T2 sequence (whole entry): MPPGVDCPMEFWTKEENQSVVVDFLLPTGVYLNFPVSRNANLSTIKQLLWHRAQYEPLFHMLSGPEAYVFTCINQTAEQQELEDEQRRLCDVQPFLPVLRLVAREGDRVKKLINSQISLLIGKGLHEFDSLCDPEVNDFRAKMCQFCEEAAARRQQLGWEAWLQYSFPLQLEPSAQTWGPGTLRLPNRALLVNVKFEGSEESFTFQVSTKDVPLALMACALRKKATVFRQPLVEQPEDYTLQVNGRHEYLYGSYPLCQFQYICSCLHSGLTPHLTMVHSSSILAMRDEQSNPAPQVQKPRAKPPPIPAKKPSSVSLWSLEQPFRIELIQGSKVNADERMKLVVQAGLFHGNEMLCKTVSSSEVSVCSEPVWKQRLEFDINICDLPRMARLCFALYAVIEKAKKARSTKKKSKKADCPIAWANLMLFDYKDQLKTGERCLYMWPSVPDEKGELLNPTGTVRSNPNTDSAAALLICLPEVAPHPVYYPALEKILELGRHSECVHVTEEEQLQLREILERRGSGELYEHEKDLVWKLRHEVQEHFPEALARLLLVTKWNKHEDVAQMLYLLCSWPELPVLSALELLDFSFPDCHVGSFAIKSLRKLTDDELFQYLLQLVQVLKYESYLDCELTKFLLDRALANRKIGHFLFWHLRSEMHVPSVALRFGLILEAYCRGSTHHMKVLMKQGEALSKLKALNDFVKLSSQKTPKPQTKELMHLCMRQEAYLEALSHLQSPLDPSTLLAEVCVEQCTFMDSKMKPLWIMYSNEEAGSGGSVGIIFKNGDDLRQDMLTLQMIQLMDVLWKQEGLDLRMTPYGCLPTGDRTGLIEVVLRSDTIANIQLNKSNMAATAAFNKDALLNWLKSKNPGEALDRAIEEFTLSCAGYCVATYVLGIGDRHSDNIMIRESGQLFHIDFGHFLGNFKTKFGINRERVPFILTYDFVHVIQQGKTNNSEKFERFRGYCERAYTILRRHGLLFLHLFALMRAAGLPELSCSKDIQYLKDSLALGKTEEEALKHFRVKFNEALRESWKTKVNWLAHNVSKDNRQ

[7] = biological target: T2, Phosphatidylinositol 4,5-bisphosphate 3-kinase catalytic subunit delta isoform (Homo sapiens); settings: at 1 µM
[8] = biological target: Phosphatidylinositol 4-kinase beta (Homo sapiens) (UniProt Q9UBF8); settings: at 0.1 µM
Chain of Phosphatidylinositol 4-kinase beta (Homo sapiens) (Q9UBF8 2-816 limits assumed): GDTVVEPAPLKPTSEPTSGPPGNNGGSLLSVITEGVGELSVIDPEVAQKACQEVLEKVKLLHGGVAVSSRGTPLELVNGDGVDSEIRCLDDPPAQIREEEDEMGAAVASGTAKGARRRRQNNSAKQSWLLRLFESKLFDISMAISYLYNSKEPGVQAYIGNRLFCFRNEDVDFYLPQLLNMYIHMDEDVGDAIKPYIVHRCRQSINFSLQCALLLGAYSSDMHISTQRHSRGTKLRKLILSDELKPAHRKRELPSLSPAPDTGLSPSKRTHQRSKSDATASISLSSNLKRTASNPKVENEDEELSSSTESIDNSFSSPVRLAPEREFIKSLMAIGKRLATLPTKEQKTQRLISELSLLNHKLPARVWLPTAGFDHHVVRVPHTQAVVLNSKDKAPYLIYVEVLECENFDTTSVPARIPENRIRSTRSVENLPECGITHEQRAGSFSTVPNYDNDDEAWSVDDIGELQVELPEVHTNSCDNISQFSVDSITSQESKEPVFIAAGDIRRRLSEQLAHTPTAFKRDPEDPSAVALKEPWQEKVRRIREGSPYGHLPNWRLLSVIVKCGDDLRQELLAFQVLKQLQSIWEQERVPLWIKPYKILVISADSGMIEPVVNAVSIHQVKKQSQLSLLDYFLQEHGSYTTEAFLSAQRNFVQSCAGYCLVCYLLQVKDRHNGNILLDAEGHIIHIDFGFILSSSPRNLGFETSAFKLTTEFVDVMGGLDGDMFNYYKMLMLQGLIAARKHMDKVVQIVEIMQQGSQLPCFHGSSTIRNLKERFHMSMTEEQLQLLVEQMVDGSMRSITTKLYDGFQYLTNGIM

[9] = biological target: Phosphatidylinositol 4-kinase beta (Homo sapiens) (UniProt Q9UBF8); settings: at 1 µM
[10] = biological target: Sphingosine kinase 1 (Homo sapiens) (UniProt Q9NYA1); settings: at 0.1 µM
Chain of Sphingosine kinase 1 (Homo sapiens) (Q9NYA1 whole entry): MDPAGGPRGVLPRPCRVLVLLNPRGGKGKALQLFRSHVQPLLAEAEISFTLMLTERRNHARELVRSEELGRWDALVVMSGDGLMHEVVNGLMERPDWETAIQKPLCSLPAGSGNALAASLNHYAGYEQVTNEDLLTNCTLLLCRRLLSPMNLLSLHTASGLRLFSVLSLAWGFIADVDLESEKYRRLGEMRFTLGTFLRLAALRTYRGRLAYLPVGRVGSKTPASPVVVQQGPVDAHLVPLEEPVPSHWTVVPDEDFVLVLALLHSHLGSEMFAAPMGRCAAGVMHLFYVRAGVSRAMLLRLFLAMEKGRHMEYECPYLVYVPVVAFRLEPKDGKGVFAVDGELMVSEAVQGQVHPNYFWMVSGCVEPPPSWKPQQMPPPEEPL

[11] = biological target: Sphingosine kinase 1 (Homo sapiens) (UniProt Q9NYA1); settings: at 1 µM
[12] = biological target: T3, Sphingosine kinase 2 (Homo sapiens) (UniProt Q9NRA0); settings: at 0.1 µM
T3 sequence (whole entry): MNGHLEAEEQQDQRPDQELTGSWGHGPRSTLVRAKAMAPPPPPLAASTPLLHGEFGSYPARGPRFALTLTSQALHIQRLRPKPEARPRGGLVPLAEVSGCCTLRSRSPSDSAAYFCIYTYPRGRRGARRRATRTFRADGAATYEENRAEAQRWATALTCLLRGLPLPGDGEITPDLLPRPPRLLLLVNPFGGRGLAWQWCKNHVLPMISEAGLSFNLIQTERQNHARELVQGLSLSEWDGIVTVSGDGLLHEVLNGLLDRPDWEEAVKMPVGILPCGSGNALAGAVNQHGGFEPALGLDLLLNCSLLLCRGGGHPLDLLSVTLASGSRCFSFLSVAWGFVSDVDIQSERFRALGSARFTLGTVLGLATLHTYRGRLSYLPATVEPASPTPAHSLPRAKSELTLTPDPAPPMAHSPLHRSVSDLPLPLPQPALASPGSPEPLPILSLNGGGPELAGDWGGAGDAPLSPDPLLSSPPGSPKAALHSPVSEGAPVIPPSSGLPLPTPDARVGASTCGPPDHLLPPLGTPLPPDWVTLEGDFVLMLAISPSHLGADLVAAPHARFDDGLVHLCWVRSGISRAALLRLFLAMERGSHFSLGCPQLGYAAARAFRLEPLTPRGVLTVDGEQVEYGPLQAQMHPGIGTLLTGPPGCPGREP

[13] = biological target: T3, Sphingosine kinase 2 (Homo sapiens); settings: at 1 µM
[14] = biological target: Casein kinase II subunit alpha (Homo sapiens) (UniProt P68400); settings: at 0.1 µM
Chain of Casein kinase II subunit alpha (Homo sapiens) (P68400 whole entry, looked up): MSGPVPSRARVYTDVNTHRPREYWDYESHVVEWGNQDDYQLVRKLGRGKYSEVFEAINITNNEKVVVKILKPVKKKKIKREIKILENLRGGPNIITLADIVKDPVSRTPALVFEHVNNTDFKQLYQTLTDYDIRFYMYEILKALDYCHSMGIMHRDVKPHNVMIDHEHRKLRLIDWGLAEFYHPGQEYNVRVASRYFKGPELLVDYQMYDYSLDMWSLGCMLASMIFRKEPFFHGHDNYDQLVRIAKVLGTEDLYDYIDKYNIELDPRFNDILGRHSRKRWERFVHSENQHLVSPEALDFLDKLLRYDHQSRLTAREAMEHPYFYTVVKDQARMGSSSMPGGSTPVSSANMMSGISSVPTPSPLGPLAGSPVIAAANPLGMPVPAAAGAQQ

[15] = biological target: Casein kinase II subunit alpha (Homo sapiens) (UniProt P68400); settings: at 1 µM
[16] = biological target: T4, Inhibitor of nuclear factor kappa-B kinase subunit alpha (Homo sapiens) (UniProt O15111); settings: at 0.1 µM
T4 sequence (whole entry): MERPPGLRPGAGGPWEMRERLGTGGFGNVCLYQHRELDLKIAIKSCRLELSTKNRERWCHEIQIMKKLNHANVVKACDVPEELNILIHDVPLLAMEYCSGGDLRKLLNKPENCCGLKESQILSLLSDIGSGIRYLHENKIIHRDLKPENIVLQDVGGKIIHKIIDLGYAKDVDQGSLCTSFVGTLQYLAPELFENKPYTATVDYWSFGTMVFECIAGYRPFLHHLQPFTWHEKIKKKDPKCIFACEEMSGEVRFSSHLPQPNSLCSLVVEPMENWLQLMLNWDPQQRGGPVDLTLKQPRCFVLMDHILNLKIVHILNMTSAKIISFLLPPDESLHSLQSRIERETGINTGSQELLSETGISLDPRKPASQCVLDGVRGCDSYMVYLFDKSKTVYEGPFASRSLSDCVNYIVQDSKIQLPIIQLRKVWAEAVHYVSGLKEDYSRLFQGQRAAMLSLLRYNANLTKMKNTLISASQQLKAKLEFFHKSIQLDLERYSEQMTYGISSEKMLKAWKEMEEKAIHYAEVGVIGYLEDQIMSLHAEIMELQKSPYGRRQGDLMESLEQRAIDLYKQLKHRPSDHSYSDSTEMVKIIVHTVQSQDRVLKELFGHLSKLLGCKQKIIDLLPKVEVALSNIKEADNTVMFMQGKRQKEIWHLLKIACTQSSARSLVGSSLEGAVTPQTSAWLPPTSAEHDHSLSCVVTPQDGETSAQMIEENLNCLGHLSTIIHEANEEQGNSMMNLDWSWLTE

[17] = biological target: T4, Inhibitor of nuclear factor kappa-B kinase subunit alpha (Homo sapiens); settings: at 1 µM
[18] = biological target: T5, Inhibitor of nuclear factor kappa-B kinase subunit beta (Homo sapiens) (UniProt O14920); settings: at 0.1 µM
T5 sequence (whole entry): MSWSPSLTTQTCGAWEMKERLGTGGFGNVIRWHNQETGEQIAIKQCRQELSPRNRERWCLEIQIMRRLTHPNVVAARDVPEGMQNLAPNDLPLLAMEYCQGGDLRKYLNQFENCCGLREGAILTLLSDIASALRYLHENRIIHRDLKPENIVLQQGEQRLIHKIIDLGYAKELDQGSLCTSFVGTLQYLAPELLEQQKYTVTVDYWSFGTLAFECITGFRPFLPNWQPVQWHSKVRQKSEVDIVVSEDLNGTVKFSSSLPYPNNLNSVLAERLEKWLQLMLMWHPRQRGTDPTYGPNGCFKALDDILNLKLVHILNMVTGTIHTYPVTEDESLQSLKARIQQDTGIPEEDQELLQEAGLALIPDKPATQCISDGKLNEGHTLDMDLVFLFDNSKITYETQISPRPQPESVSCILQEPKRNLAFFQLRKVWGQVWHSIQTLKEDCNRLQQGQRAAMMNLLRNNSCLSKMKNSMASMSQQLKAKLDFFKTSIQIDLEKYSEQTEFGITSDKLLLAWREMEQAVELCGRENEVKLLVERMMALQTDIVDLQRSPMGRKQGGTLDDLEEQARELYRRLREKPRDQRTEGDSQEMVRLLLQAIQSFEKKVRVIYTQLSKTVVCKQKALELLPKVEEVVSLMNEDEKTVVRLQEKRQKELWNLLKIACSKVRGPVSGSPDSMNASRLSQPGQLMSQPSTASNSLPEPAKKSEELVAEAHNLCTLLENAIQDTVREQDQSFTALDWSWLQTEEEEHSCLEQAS

[19] = biological target: T5, Inhibitor of nuclear factor kappa-B kinase subunit beta (Homo sapiens); settings: at 1 µM
[20] = biological target: T6, Inhibitor of nuclear factor kappa-B kinase subunit epsilon (Homo sapiens) (UniProt Q14164); settings: at 0.1 µM;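 further: mean inhibition of IKKε reported, from the GSK PKIS dataset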
T6 sequence (whole entry): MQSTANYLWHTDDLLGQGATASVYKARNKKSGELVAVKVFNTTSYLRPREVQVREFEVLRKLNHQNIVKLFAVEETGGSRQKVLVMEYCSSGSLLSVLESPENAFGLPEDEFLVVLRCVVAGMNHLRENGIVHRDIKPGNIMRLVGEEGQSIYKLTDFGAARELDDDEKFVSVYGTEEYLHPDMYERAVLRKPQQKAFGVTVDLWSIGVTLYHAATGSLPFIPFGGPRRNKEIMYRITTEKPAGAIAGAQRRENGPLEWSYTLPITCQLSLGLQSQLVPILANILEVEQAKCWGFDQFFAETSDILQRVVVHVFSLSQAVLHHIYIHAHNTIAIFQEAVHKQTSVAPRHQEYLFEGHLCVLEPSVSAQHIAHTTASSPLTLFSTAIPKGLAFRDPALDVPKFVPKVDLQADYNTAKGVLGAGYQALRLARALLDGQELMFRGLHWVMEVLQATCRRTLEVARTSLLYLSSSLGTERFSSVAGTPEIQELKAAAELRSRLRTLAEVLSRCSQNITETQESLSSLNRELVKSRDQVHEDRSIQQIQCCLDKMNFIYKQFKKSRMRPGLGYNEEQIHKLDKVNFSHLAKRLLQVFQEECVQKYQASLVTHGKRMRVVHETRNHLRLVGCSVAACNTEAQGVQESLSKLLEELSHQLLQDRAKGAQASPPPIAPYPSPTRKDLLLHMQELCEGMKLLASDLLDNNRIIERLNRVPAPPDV

Row | Compound | inhibition [1] | inhibition [2] | inhibition [3] | inhibition [4] | inhibition [5] | inhibition [6] | inhibition [7] | inhibition [8] | inhibition [9] | inhibition [10] | inhibition [11] | inhibition [12] | inhibition [13] | inhibition [14] | inhibition [15] | inhibition [16] | inhibition [17] | inhibition [18] | inhibition [19] | inhibition [20]
1 | Nc1ncc(-c2cccc(S(N)(=O)=O)c2)c2scc(-c3ccc(F)c(Cl)c3)c12 | 3.12% | -2.06% | -3.1% | 4.44% | 8.82% | 1.02% | 3.18% | 7.12% | 1.6% | -0.6% | -4.57% | -1.05% | 0.43% | 9.52% | 3.4% | -2.46% | -3.58% | 3% | 5.65% | 7.15%
2 | CCNC(=O)O[C@H]1CN[C@H](C#Cc2cc3ncnc(Nc4ccc(OCc5cccc(F)c5)c(Cl)c4)c3s2)C1 | 0.98% | -1.03% | -0.8% | 3.18% | 29% | 2.96% | 17.2% | -1.09% | 0.43% | 0.82% | -0.72% | 0.52% | -3.06% | 0.94% | -1.06% | 2.78% | -6.68% | 3.34% | 1.97% | 2.87%
3 | CN(C)CCOc1ccc(-c2nc(-c3ccncc3)c(-c3ccc4c(c3)CC/C4=N\O)[nH]2)cc1 | 1.28% | -0.47% | -0.41% | 3.08% | 3.29% | 1.62% | 4.12% | -1.17% | -2.78% | 11.7% | -0.62% | -0.49% | -0.4% | 3.04% | 7.33% | 6.61% | 7.1% | 0.93% | 0.86% | 9.22%
4 | CS(=O)(=O)CCNCc1ccc(-c2ccc3ncnc(Nc4ccc(OCc5ccccc5)c(C(F)(F)F)c4)c3c2)o1 | 2.8% | -2.41% | -1.93% | 4.02% | 4.89% | 0.55% | 2.2% | -0.29% | 1.06% | 0.51% | 3.88% | -1.22% | 0.8% | 10.8% | 4.64% | 5.21% | 0.84% | 9.46% | 10.4% | 6.52%
5 | CN1CCC(n2cnc(-c3ccc(F)cc3)c2-c2ccnc(N)n2)CC1 | 2.49% | -1.72% | -1.48% | 1.81% | 5.12% | 4.38% | 27.1% | 1.13% | 3.14% | -2.21% | -3.49% | 0% | -1.67% | 8.38% | 42.7% | 1.97% | 6.98% | 4.41% | 4.02% | 3.07%
6 | COC(=O)Nc1nc2ccc(S(=O)(=O)c3ccc(NC(=O)Nc4cc(C(F)(F)F)ccc4F)cc3)cc2[nH]1 | 2.36% | -1.52% | -4.55% | 0.87% | 2.69% | 2.19% | 2.98% | 1.19% | 1.36% | -0.71% | -2.79% | -0.31% | 0.98% | -0.42% | -2.21% | 6.4% | 2.23% | 5.3% | 7.84% | 2.8%
7 | Fc1cccc(COc2ccc(Nc3ncnc4sc(-c5ccco5)cc34)cc2Cl)c1 | 4.18% | -1.79% | -2.01% | 6.18% | 17.2% | 2.28% | 12.4% | -1.28% | 0.68% | 0% | -6.23% | -2.56% | -0.56% | 8.17% | 3.13% | 8.13% | 10.1% | 5.86% | 6.49% | 6.22%
